Hits are enriched below; roughly 3.2% of the tested compounds scored in any of these assays.
GSIS activator: GLuc luminescence reporter in INS-1E cells, primary screen for activators of glucose-dependent secretion of insulin. activation, % at 16.6 µM. 370,000 tested, 0.61% active. INS-1E GLuc reporter insulin secretion, 2-3 h;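 active means lowest replicate activation of at least 40%, so every replicate reaches that level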;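 further: 0% = median of neutral control wells and 100% = median of IBMX positive control wells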
PGC1a acetyl inh: lowers PGC1a acetylation signal in U2OS cells | AlphaScreen anti-acetyl-lysine; with virally co-expressed GCN5 acetyltransferase | inhibition, % at 15.6 µM | 350,000 tested, 0.17% active;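 active means every replicate shows inhibition of at least 40%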;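 further: 0% = neutral control wells and 100% = positive control wells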
CaV13 ICDI inh: Primary screen for inhibitors of IQ motif and Ca2+-dependent inactivation inhibitor domain binding in CACNA1D, Förster resonance energy transfer in living cells, …. 340,000 tested, 0.098% active. AID 743397. HEK cells, CFP/YFP FRET ICDI-IQ, plate reader, 10 min; percent FRET-ratio fall versus neutral wells. inhibition, % at 12.3 µM;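 active means mean replicate inhibition of at least 30% and at least 1% of replicates passing that level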;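 further: 0% = median of the neutral control wells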
Ecoli rRNA inh: inhibitors of bacterial rRNA selective over humanized ribosomes; GFP signal change (wild-type ribosome), % (concentration not given with the values); 350,000 tested, 1.6% active; E. coli WT GFP vs humanized-ribosome RFP mutants, fluorescence, 24 h; stronger effect = lower value; DMSO median 0, no signal -100;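 active means significant combined selectivity score with lowered wild-type GFP, culture density cut under 30%, mutant RFP and density less affected; inactive means any of these conditions unmet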
ERAP1 inh: blocks human ERAP1 aminopeptidase activity; Q9NZ08; recombinant ERAP1, Leu-AMC fluorescence, 60 min; inhibition, % at 10.7 µM; 340,000 tested, 0.15% active; AID 652197;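 active means mean replicate inhibition of at least 30%, or all replicates individually reaching that 30% level; inactive means mean below 30% and not every replicate reaching it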;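 further: 0% = neutral control wells and 100% = L-leucinethiol positive control wells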
Target sequence (Q9NZ08 whole entry, looked up): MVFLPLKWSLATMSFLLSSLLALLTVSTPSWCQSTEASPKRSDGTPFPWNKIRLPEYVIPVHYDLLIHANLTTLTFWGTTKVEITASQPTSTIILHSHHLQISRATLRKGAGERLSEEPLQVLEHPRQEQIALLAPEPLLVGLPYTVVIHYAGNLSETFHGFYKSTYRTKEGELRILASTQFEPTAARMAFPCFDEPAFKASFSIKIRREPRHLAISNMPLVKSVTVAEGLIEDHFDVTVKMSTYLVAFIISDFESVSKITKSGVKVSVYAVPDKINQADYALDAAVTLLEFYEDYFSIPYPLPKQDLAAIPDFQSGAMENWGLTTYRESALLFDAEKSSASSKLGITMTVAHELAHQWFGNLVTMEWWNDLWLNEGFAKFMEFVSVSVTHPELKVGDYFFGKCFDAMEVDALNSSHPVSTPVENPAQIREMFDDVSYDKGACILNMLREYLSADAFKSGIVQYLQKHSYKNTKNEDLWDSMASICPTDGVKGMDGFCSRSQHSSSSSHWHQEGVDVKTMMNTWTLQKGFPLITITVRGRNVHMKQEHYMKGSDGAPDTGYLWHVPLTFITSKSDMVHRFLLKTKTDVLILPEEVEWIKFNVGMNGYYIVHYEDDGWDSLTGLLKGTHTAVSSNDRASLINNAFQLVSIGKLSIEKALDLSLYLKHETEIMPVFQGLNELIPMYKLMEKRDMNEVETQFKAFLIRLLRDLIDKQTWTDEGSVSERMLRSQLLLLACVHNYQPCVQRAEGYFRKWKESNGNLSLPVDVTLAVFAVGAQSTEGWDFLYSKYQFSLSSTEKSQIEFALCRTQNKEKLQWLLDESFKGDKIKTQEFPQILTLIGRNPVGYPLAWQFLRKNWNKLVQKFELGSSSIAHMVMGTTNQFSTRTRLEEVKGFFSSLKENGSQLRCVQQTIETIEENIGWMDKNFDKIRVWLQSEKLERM
DENV2 CPE rescue: inhibitors of DENV2 cytopathic effect; DENV2-infected cells, cytopathic effect rescue, plate reader; CPE inhibition, % at 9.99 µM; 350,000 tested, 1.7% active; AID 651640; in the data active means CPE inhibition above about 20%, passing the limit was not always enough; tested in BHK-21 cells;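 further: 0% = median of neutral control wells and 100% = median of positive control wells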
The depositor's hits bear a star; ! = not active in a repeat.

Results for CCCC(=O)N1CCC(Cc2ccccc2)CC1 ?
GSIS activator: -3.5; CaV13 ICDI inh: -3.3; Ecoli rRNA inh: 10.3; ERAP1 inh: 1.9; DENV2 CPE rescue: -2.0

Results for CC(=O)Nc1cccc(OCCCNC(=O)c2ccc(C(C)(C)C)cc2)c1 ?
GSIS activator: 3.7; PGC1a acetyl inh: -7.2; CaV13 ICDI inh: -4.7; Ecoli rRNA inh: -2.4; ERAP1 inh: -3.9; DENV2 CPE rescue: 31.4*

What do the screens show for `CCOc1ccccc1N`?
GSIS activator: -0.5; PGC1a acetyl inh: 2.1; Ecoli rRNA inh: -0.6; ERAP1 inh: -6.8; DENV2 CPE rescue: 23.2*

How did CCN1C(=O)C(CC(=O)Nc2ccc(OC)cc2)N(Cc2cccs2)C1=S (stereo not given) do in these assays?
GSIS activator: -40.6; PGC1a acetyl inh: -7.0; CaV13 ICDI inh: -6.3; Ecoli rRNA inh: -30.7*; ERAP1 inh: 1.5; DENV2 CPE rescue: 2.2

How did O=C(O)Cc1ccc(NS(=O)(=O)c2ccc3c(c2)OCCO3)cc1 do in these assays?
GSIS activator: 129.6*; PGC1a acetyl inh: 1.9; CaV13 ICDI inh: -4.7; Ecoli rRNA inh: 4.1; ERAP1 inh: -3.9; DENV2 CPE rescue: 2.8

What do the screens show for `COc1ccccc1C(=O)Nc1ccc2c(c1)OC[C@H](C)N(CC1CC1)C[C@@H](C)[C@H](OC)CN(C)C2=O`?
GSIS activator: 4.8; PGC1a acetyl inh: 11.4; Ecoli rRNA inh: 0.2

Results for CCC(=O)N1C[C@H](C)[C@H](OC)CN(C)C(=O)c2cc(NC(=O)NC3CCCC3)ccc2OC[C@@H]1C ?
GSIS activator: 6.1; PGC1a acetyl inh: 4.6; Ecoli rRNA inh: 4.7; ERAP1 inh: 1.2; DENV2 CPE rescue: 38.9*

Results for CCN=C1S/C(=C/c2ccc(-c3ccc(Cl)cc3C(=O)O)o2)C(=O)N1CC ?
GSIS activator: 87.6*; CaV13 ICDI inh: -4.6; Ecoli rRNA inh: -2.6; ERAP1 inh: -11.4; DENV2 CPE rescue: 0.7

What do the screens show for `C[C@H]1CN([C@@H](C)CO)S(=O)(=O)c2ccc(C#Cc3ccccc3)cc2O[C@@H]1CN(C)S(C)(=O)=O`?
GSIS activator: -26.8; PGC1a acetyl inh: -1.1; Ecoli rRNA inh: -0.6; ERAP1 inh: -2.9; DENV2 CPE rescue: -3.7

Results for Cc1ccc2nc3n(c(=O)c2c1)-c1ccc(Cl)cc1C(=O)NC3CC(C)C (stereo not given) ?
CaV13 ICDI inh: -9.1; ERAP1 inh: -3.4; DENV2 CPE rescue: 77.0*

Results for CCN(CC)CC(=O)Nc1sc(C)c(C)c1C(=O)c1ccc(C)cc1 ?
GSIS activator: -42.4; PGC1a acetyl inh: -1.1; CaV13 ICDI inh: 9.6; Ecoli rRNA inh: -23.9*; ERAP1 inh: -3.2; DENV2 CPE rescue: -1.4

Results for CC1Cc2[nH]c(=S)[nH]c(=O)c2C(C(C)C)O1 (stereo not given) ?
GSIS activator: -4.4; CaV13 ICDI inh: -5.5; Ecoli rRNA inh: 10.8; DENV2 CPE rescue: -6.3

What do the screens show for `COc1ccc(NC(=S)/N=C(\N)Nc2nc(C)c3ccc(C)cc3n2)cc1`?
GSIS activator: -2.0; PGC1a acetyl inh: -3.1; CaV13 ICDI inh: -14.7; Ecoli rRNA inh: -3.5; ERAP1 inh: -0.2; DENV2 CPE rescue: 1.2

Results for C[C@@H]1CCCCO[C@H](CN(C)Cc2ccc3c(c2)OCO3)[C@@H](C)CN([C@H](C)CO)C(=O)c2cc(NS(=O)(=O)c3cccs3)ccc2O1 ?
GSIS activator: 9.5; PGC1a acetyl inh: 0.0; Ecoli rRNA inh: 1.2; DENV2 CPE rescue: -0.7

How did C[C@@H]1CCCCO[C@H](CN(C)Cc2ccncc2)[C@@H](C)CN([C@H](C)CO)C(=O)c2cc(NS(=O)(=O)c3ccccc3)ccc2O1 do in these assays?
GSIS activator: 19.8; PGC1a acetyl inh: 5.0; Ecoli rRNA inh: 2.1; ERAP1 inh: -4.1; DENV2 CPE rescue: 21.3*

What do the screens show for `Cc1ccc(S(=O)(=O)N(C)C[C@@H]2OCCCC[C@@H](C)Oc3ccc(NS(=O)(=O)c4c(C)noc4C)cc3C(=O)N([C@H](C)CO)C[C@@H]2C)cc1`?
GSIS activator: -13.2; PGC1a acetyl inh: 3.9; CaV13 ICDI inh: -6.5; Ecoli rRNA inh: 15.6; ERAP1 inh: -1.7; DENV2 CPE rescue: -2.2

Results for COc1ccc(/C(C)=N/NC(=O)Cc2c(C)nc(C)[nH]c2=O)cc1 ?
GSIS activator: 32.1; PGC1a acetyl inh: 7.2; CaV13 ICDI inh: -5.7; Ecoli rRNA inh: 21.4; ERAP1 inh: -1.3; DENV2 CPE rescue: 1.0

How did COc1cc(CN2CC3(CCN(C(C)=O)CC3)c3c([nH]c4cc(OC)ccc34)[C@H]2CO)cc(OC)c1 do in these assays?
GSIS activator: 2.9; PGC1a acetyl inh: -3.5; Ecoli rRNA inh: 5.5; ERAP1 inh: -7.0; DENV2 CPE rescue: 5.5

Results for Nc1ccc(N2C(=O)c3ccccc3C2=O)c(Cl)c1 ?
GSIS activator: 20.8; CaV13 ICDI inh: -4.7; Ecoli rRNA inh: 0.6; ERAP1 inh: 1.5; DENV2 CPE rescue: 38.5*

What do the screens show for `Cc1ccc(CN=c2c([N+](=O)[O-])nn(-c3cccc(Cl)c3)n2O)cc1`?
GSIS activator: 8.9; PGC1a acetyl inh: 2.6; CaV13 ICDI inh: -4.6; Ecoli rRNA inh: -24.0*; ERAP1 inh: 1.2; DENV2 CPE rescue: -3.2

Results for COCC(=O)N1C[C@H](C)[C@@H](OC)CN(C)C(=O)c2cc(NC(=O)c3ccccc3)ccc2OC[C@@H]1C ?
GSIS activator: 2.0; PGC1a acetyl inh: -11.6; Ecoli rRNA inh: -0.6; ERAP1 inh: -2.6; DENV2 CPE rescue: 9.2

What do the screens show for `CCC(=O)N1[C@@H]2c3cccc(=O)n3C[C@H]1[C@H](CO)[C@H]2C(=O)NC1CCCCC1`?
GSIS activator: 3.2; Ecoli rRNA inh: -0.3; ERAP1 inh: -1.2; DENV2 CPE rescue: -0.4

How did CC(C)Cc1nc2oc3c(NCc4cccnc4)ncnc3c2c2c1CCC2 do in these assays?
GSIS activator: 75.3*; CaV13 ICDI inh: -3.8; Ecoli rRNA inh: -1.6; ERAP1 inh: -0.9

Results for C[C@H](CO)N1C[C@H](C)[C@H](CN(C)S(=O)(=O)c2ccc(Cl)cc2)Oc2ccc(NC(=O)C3CC3)cc2C1=O ?
GSIS activator: -5.5; PGC1a acetyl inh: 0.4; Ecoli rRNA inh: 1.7; ERAP1 inh: 0.3; DENV2 CPE rescue: -1.3

Results for Cc1ccc(S(=O)(=O)N(C)C[C@H]2Oc3ccc(NS(=O)(=O)c4cn(C)cn4)cc3CC(=O)N([C@@H](C)CO)C[C@@H]2C)cc1 ?
GSIS activator: 16.6; PGC1a acetyl inh: -0.4; Ecoli rRNA inh: 4.0

What do the screens show for `CO[C@@H]1CN(C)C(=O)c2cc(NC(=O)c3cnccn3)ccc2OC[C@H](C)N(CC2CC2)C[C@@H]1C`?
GSIS activator: 5.5; PGC1a acetyl inh: 5.3; Ecoli rRNA inh: 2.5; ERAP1 inh: -1.1; DENV2 CPE rescue: -9.4

Results for CN1C(=O)c2cc(NC(=O)C3CCOCC3)ccc2OC[C@H]2O[C@H](CC(=O)O)CC[C@@H]21 ?
GSIS activator: 11.6; PGC1a acetyl inh: 0.8; Ecoli rRNA inh: 4.6; ERAP1 inh: -1.3; DENV2 CPE rescue: -8.0

How did CCNc1nc(NCC)nc(-n2nc(C)cc2C)n1 do in these assays?
GSIS activator: 47.2; PGC1a acetyl inh: 7.3; CaV13 ICDI inh: -7.4; Ecoli rRNA inh: -42.5*; ERAP1 inh: -1.6; DENV2 CPE rescue: 2.5

Screening data as filed in PubChem BioAssay.
